This is an account of results in ChEMBL document CHEMBL4513216, “Probing the Open Global Health Chemical Diversity Library for Multistage-Active Starting Points for Next-Generation Antimalarials” (ACS Infect Dis, 2020).

Structures are written as SMILES. About 8,600 (12%) of roughly 69,000 compounds showed an effect of 50% or more. The full list was thinned out, with strong results kept by preference.

The test concerns Plasmodium berghei. The test can be described thus: Screen against P. berghei liver stage (PbLuc), transformed with Luciferase, at 10uM. The following applies: tested at 10 uM. It is filed as functional, HepG2.
Take `COC(=O)c1cnc(C(=O)N(c2ccc(OC)c(F)c2)C(C)C)cn1`: the INHIBITION was found to be -54.5%. In the case of `Cc1ccc(CN2CCC3(CCCN(S(C)(=O)=O)C3)C2)o1` (stereo not given) it was 24.9%; in that of `CCOC(=O)N1CCC(Oc2ccc(C(F)(F)F)cn2)CC1`, -16.4%. For the molecule `COc1ccc2nnc(CCCC(=O)NCc3ccccc3F)n2n1`, the INHIBITION worked out at -6.09%. `CCOCCC1(C(=O)N2CCCC(c3ncc[nH]3)C2)CCCC1` (stereo not given): the INHIBITION is recorded as 72%. In the case of `O=c1c2ccccc2ncn1Cc1cc(C2CC2)[nH]n1` it was 18.5%; in that of `Cc1noc([C@@H]2C[C@H](NC(=O)NC3CCCCC3)CN2C)n1`, 22.2%. In the case of `CCN(Cc1ccncc1)Cc1c[nH]nc1-c1ccc(F)cc1` it was 14.8%; in that of `COCCN1C=NC2(CCC(C(=O)Nc3ccc(C)cc3)CC2)C1=O` (stereo not given), 63.5%; in that of `CNS(=O)(=O)c1ccc(CNC(=O)c2cccc(C)n2)cc1`, 37.4%.

As for `Cc1ccc(C(=O)N2C[C@@H]3CCCO[C@@H]3[C@H](N(C)Cc3ccco3)C2)o1`, the INHIBITION was -7.59%. In the case of `O=S(=O)(CC1CCCCO1)Nc1cnn(CC(F)F)c1` (stereo not given) it was 9.76%.

`O=C(C1CCCO1)N1CCCC2(CCN(c3cccnc3)CC2)C1` (stereo not given): the INHIBITION is given as 29.5%. As to `Cn1c(C(=O)N2CCC(C(N)=O)C2)c(Cl)c2ccccc21` (stereo not given), the INHIBITION is -20.5%. For the molecule `Cc1noc(C)c1CN(C)C(=O)c1n[nH]c(N)c1-c1ccccc1`, the INHIBITION was -3.96%. In the case of `CCCNC(=O)C1CCCN(Cc2ccc(-n3cncn3)c(C)c2)C1` (stereo not given) it was -14.5%; in that of `O=c1cc(Cn2cncn2)nc2n1CCCN(Cc1ccc(F)cc1)C2`, 22.5%; in that of `CC(C)n1nc(CN(C)C)c2c1CN(CC1CC1)CC2`, 20.1%. Then `CCn1ccnc1CN1CCN(CC(=O)NC2CCOCC2)CC1`, with 22.5%; and `CC/C(C)=C/CCN1CCN(C)C2(CCNC(=O)CC2)C1` (stereo not given), with 35.9%. Then `COc1ccccc1C1(CNc2snc(Cl)c2C#N)CCCC1`, with 80.2%. On to `Cc1cc(N2CCCC2c2cncc(N(C)C)n2)ncn1` (stereo not given), for which the INHIBITION is 14.7%. In the case of `CC(C)CCN1CCN(CC(=O)Nc2ccc3nsnc3c2)CC1` it was 58.3%; in that of `CCS(=O)(=O)c1ccc(N2CCC(NC(=O)CC3CCCC3)CC2)cc1`, 60.1%; in that of `O=C(C1CCC1)N1CCO[C@H]2[C@H](OCCCn3cccn3)CC[C@@H]21`, -47.8%. In the case of `CC(=O)NC1CCCc2c1[nH]c1ccc(F)cc21` (stereo not given) it was 62.4%; in that of `CN(Cc1nnn(CC2CC2)n1)C(=O)c1ccccc1`, 1.74%; in that of `CSCC(C)(O)CNC(=O)c1cc(Cl)ccc1Cl` (stereo not given), -21.3%.

Consider `O=C1Nc2ccccc2NC12CCN(Cc1nnc(C3CC3)o1)CC2`, for which the INHIBITION came to 56.1%. Then `CCOCCCn1c(NC(=O)c2cnc(C)cn2)nc2ccccc21`, with -96.9%; and `Cc1c(NC(=O)C(C)N(C)C)c(=O)n(-c2ccccc2)n1C` (stereo not given), with -45.8%; and `CCC(NCCn1cc(C)cn1)C(=O)Nc1cc(C)on1` (stereo not given), with 35.4%. In the case of `COCCN1C(=O)[C@@H]2CC[C@H]1CN(c1nccc(C3CCCC3)n1)C2` it was -47.9%; in that of `CN1CCC(NC(=O)C2CN(c3cncnc3)CCO2)CC1` (stereo not given), 14.7%.

For `COCCN(Cc1ccco1)c1ncc(C#N)cc1Cl`, the INHIBITION turned out to be 28%. In the case of `CC1(C)[C@@H]2CC=C(CN3CCCn4nc(CCC(=O)O)cc4C3)[C@H]1C2` it was 59.1%; in that of `Cc1cccc(OCC(=O)N(Cc2ccncc2)C2CC2)c1`, 31.3%. Then `c1ccc2c(c1)CC(N1CCCC(NCc3ccc4nonc4c3)C1)C2` (stereo not given), with 50.1%. Then `O=C(CC1CC1)N1CCC2(COCc3cnc(N4CCOCC4)nc32)C1` (stereo not given), with 61.4%. With `Cc1nc(C)n(CC2CCCN2CC(=O)Nc2ccncc2)n1` (stereo not given), the INHIBITION was 25.4%. Then `Cn1cccc1C(=O)NC(C)(C(N)=O)c1cccc(Cl)c1` (stereo not given), with 11.5%; and `CCN1C[C@@H]2CN(C(=O)C3CC=CC3)C[C@@H]2C1=O`, with 15.7%; and `CC(C)OC[C@H]1CCC[C@]12CN(S(=O)(=O)c1cccs1)CCO2`, with 45.2%. Then `COc1ccc(CC(=O)N2CCCCC2Cn2cc(C)cn2)cc1F` (stereo not given), with -2.19%; and `COc1cccc(CN2CC[C@H](c3nnc(C)o3)C2)c1`, with -30%; and `Cc1ccc(NC(=O)N2CCN(Cc3ccccn3)CC2)cc1Cl`, with 42.1%. In the case of `CNC(=O)c1ccc(C(=O)N2CCCC2c2cnn(C)c2)cn1` (stereo not given) it was 59.4%; in that of `COc1ccc(-n2ncc3c2NC(=O)CSC3C(C)C)cc1` (stereo not given), 5.51%. With `CN(Cc1cccnc1)[C@@H]1CN(C(=O)CC2CC2)[C@@H]2CCCO[C@H]12`, the INHIBITION is recorded as -31%. In the case of `CCC(=O)N1CCN(C(=O)NCCOc2ccc3c(c2)CCC3)CC1` it was 30.2%; in that of `CCn1ncc2c1C(COCC1CC1)N(Cc1cnn(C)c1)CC2` (stereo not given), -44.2%. In the case of `Cc1nc(C)n(CC2CN(CCOc3cccc(F)c3)CCO2)n1` (stereo not given), the INHIBITION is on record as -21.7%.

Take `N[C@@H](Cc1c[nH]cn1)C(=O)N1CCC(Oc2ccc(F)cc2)CC1`: the INHIBITION was 42.8%.

In the case of `Cc1noc(C)c1CN1CCOCC12CCN(c1nccs1)CC2`, the INHIBITION is recorded as 67.5%.

In the case of `Cc1nnc(CN(C)CCc2nc(-c3cccc(Cl)c3)no2)n1C`, the INHIBITION turned out to be 34.5%.
